From PubChem BioAssay (NCI)
Where “and” joins values, the source holds several entries; their conditions need not be identical. Equal values may be shown once. Compounds without any hit were thinned out: in the full panel of roughly 83,000, 20% have a hit.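 The test compound was applied at a single concentration to cells in 96-well plates for 48 hours, and percent growth was recorded.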 Calls of active or inactive are those of the source. How the source made its calls: active means growth percent below 10; inactive means the rest.

How the values were obtained:
Experiment in all cases: NCI-60 one-dose screen, 48 h (100 = growth as untreated, 0 = no growth, -100 = all killed)
HCT-15 colon = test system: HCT-15 colon
HT29 colon = test system: HT29 colon
SNB-75 CNS = test system: SNB-75 CNS
SNB-19 CNS = test system: SNB-19 CNS
U251 CNS = test system: U251 CNS
PC-3 prostate = test system: PC-3 prostate
SK-MEL-5 melanoma = test system: SK-MEL-5 melanoma
UACC-62 melanoma = test system: UACC-62 melanoma
LOX IMVI melanoma = test system: LOX IMVI melanoma
SK-MEL-28 melanoma = test system: SK-MEL-28 melanoma

Measured: growth

Brc1ccc(/C=C(/C2=NCCN2)n2ccc3ccccc32)cc1
inactive: HCT-15 colon; 10 µM unless noted 73.7% | HT29 colon; 10 µM unless noted 65.1% | SNB-75 CNS; 10 µM unless noted 33% | SNB-19 CNS; 10 µM unless noted 85.1% | U251 CNS; 10 µM unless noted 65.6% | PC-3 prostate; 10 µM unless noted 45% | SK-MEL-5 melanoma; 10 µM unless noted 73.4% | UACC-62 melanoma; 10 µM unless noted 75.8% | LOX IMVI melanoma; 10 µM unless noted 50.5% | SK-MEL-28 melanoma; 10 µM unless noted 100%

O=C1C(c2c[nH]c3ccccc23)=C(c2coc3cc(Br)ccc23)C(=O)N1O
inactive: HCT-15 colon; 10 µM unless noted 97.2% | HT29 colon; 10 µM unless noted 103% | SNB-75 CNS; 10 µM unless noted 65.4% | SNB-19 CNS; 10 µM unless noted 103% | U251 CNS; 10 µM unless noted 101% | PC-3 prostate; 10 µM unless noted 89.6% | SK-MEL-5 melanoma; 10 µM unless noted 97.2% | UACC-62 melanoma; 10 µM unless noted 84.7% | LOX IMVI melanoma; 10 µM unless noted 62.2% | SK-MEL-28 melanoma; 10 µM unless noted 111%

COc1ccc(-c2ccc(-c3ccc(C(=N)N)cn3)s2)cc1Cl
active: HCT-15 colon; 10 µM unless noted -72.5% | HT29 colon; 10 µM unless noted -52.6% | SNB-75 CNS; 10 µM unless noted -98.4% | SNB-19 CNS; 10 µM unless noted -73.9% | U251 CNS; 10 µM unless noted -62.2% | PC-3 prostate; 10 µM unless noted -80.9% | SK-MEL-5 melanoma; 10 µM unless noted -48.4% | UACC-62 melanoma; 10 µM unless noted -92.3% | LOX IMVI melanoma; 10 µM unless noted -84.5% | SK-MEL-28 melanoma; 10 µM unless noted -86.6%

CC(=O)/C=C/c1ccc(N(C)Cc2ccc(C(C)(C)C)cc2)cc1
active: HCT-15 colon; 100 µM -36.9% | SNB-75 CNS; 100 µM -59.5% | SNB-19 CNS; 100 µM -31.2% | U251 CNS; 100 µM -100% | PC-3 prostate; 100 µM -26.1% | SK-MEL-5 melanoma; 100 µM -100% | UACC-62 melanoma; 100 µM -57.1% | LOX IMVI melanoma; 100 µM -100% | SK-MEL-28 melanoma; 100 µM -82.3%
inactive: HCT-15 colon; 10 µM 87.5% | SNB-75 CNS; 10 µM 102% | SNB-19 CNS; 10 µM 110% | U251 CNS; 10 µM 89.8% | PC-3 prostate; 10 µM 77.6% | SK-MEL-5 melanoma; 10 µM 74.7% | UACC-62 melanoma; 10 µM 78.8% | LOX IMVI melanoma; 10 µM 80.1% | SK-MEL-28 melanoma; 10 µM 92.5%

Cc1ccc(-c2nc3nc(-c4ccc(F)cc4)nc(N4CCCNCC4)c3o2)cc1
active: HCT-15 colon; 10 µM unless noted -84.5% | HT29 colon; 10 µM unless noted -81.6% | SNB-75 CNS; 10 µM unless noted -96% | SNB-19 CNS; 10 µM unless noted -94.4% | U251 CNS; 10 µM unless noted -93.2% | PC-3 prostate; 10 µM unless noted -85.2% | SK-MEL-5 melanoma; 10 µM unless noted -87.4% | UACC-62 melanoma; 10 µM unless noted -82.3% | LOX IMVI melanoma; 10 µM unless noted -88.6% | SK-MEL-28 melanoma; 10 µM unless noted -93.8%

CC(C)(C)c1cc(NC(=O)Nc2ccc(-c3cn4c(n3)sc3cc(OCCN5CCOCC5)ccc34)cc2)no1
45.4% (inactive) and -7.53% (active): SNB-75 CNS; 10 µM unless noted
inactive: HCT-15 colon; 10 µM unless noted 23.8% and 51.5% | SNB-19 CNS; 10 µM unless noted 37.4% and 11.4% | PC-3 prostate; 10 µM unless noted 22.8% and 15.2% | SK-MEL-28 melanoma; 10 µM unless noted 42.9% and 33.8%
active: HT29 colon; 10 µM unless noted -41.7% and -1.96% | U251 CNS; 10 µM unless noted -3.4% and 0.378% | UACC-62 melanoma; 10 µM unless noted -53.4% and 5.34%
0.319% (active) and 23.4% (inactive): LOX IMVI melanoma; 10 µM unless noted
13.5% (inactive) and 9.61% (active): SK-MEL-5 melanoma; 10 µM unless noted

CN(C)CCN1C(=O)c2c(c3c4ccccc4n4c3c3c2c2ccccc2n3C2CC(O)C(O)C4(C)O2)C1=O (stereo unspecified)
inactive: HCT-15 colon; 10 µM unless noted 15.5% | SNB-75 CNS; 10 µM unless noted 23.3% | SNB-19 CNS; 10 µM unless noted 17.1% | U251 CNS; 10 µM unless noted 17.9% | PC-3 prostate; 10 µM unless noted 30.2% | SK-MEL-5 melanoma; 10 µM unless noted 34.4% | UACC-62 melanoma; 10 µM unless noted 21.8% | SK-MEL-28 melanoma; 10 µM unless noted 64.5%
active: HT29 colon; 10 µM unless noted 6.62% | LOX IMVI melanoma; 10 µM unless noted 1.87%

COc1ccc(C(=O)/C=C/c2ccc(OCc3ccc(Cl)cc3)cc2)cc1OC
active: SNB-75 CNS; 100 µM -26.3% | SNB-19 CNS; 100 µM -47.3% | U251 CNS; 100 µM -90.3% | SK-MEL-5 melanoma; 100 µM -10.4%
inactive: HCT-15 colon; 10 µM 92.9% | HCT-15 colon; 100 µM 34.1% | HT29 colon; 10 µM 87.2% | HT29 colon; 100 µM 35.8% | SNB-75 CNS; 10 µM 96.9% | SNB-19 CNS; 10 µM 105% | U251 CNS; 10 µM 93.2% | SK-MEL-5 melanoma; 10 µM 92.3% | UACC-62 melanoma; 10 µM 96.1% | UACC-62 melanoma; 100 µM 23.6% | LOX IMVI melanoma; 10 µM 88.8% | LOX IMVI melanoma; 100 µM 22.1% | SK-MEL-28 melanoma; 10 µM 103% | SK-MEL-28 melanoma; 100 µM 55.9%

CCN(Cc1ccccc1)c1ccc(/C=C2\COc3ccccc3C2=O)cc1
inactive: HCT-15 colon; 10 µM 94% | HCT-15 colon; 100 µM 23.6% | HT29 colon; 10 µM 99.7% | SNB-75 CNS; 10 µM 93.2% | SNB-75 CNS; 100 µM 57.6% | SNB-19 CNS; 10 µM 98.9% | SNB-19 CNS; 100 µM 50.4% | U251 CNS; 10 µM 96% | U251 CNS; 100 µM 19.1% | PC-3 prostate; 10 µM 87.1% | PC-3 prostate; 100 µM 26.5% | SK-MEL-5 melanoma; 10 µM 102% | UACC-62 melanoma; 10 µM 87% | UACC-62 melanoma; 100 µM 31% | LOX IMVI melanoma; 10 µM 96.3% | LOX IMVI melanoma; 100 µM 37.5% | SK-MEL-28 melanoma; 10 µM 99.9% | SK-MEL-28 melanoma; 100 µM 53.1%
active: HT29 colon; 100 µM 5.56% | SK-MEL-5 melanoma; 100 µM 6.96%
